Assay results published in the supplement of paper PMC9262897, “Low-cost anti-mycobacterial drug discovery using engineered E. coli” (Nature Communications, 2022).
Structures can show the parent of a compound that is named as a salt. ± gives the standard deviation of the averaged measurements.

How the values were obtained:
Assay in all cases: growth (OD600 after 10 h); higher = more growth (less inhibition)
[1] = test system: E. coli TESEC Alr+ wild-type control; conditions: compound 0.1 mM; raw OD600 reference: median of DMSO wells 0.241, cell-free background 0.041
Description: (§1)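 TESEC Mtb Alr E. coli, or the Alr+ wild-type control, in 384-well plates with Prestwick library compounds at 0.1 mM and 1% DMSO, across arabinose induction levels of 1E3 to 1E7 nM. Growth is read as OD600 after 10 h at 37 °C in triplicate biological replicates.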

E. coli TESEC Mtb Alr [2] = conditions: compound 0.1 mM
Description: as §1

E. coli TESEC Mtb Asd = conditions: compound 0.1 mM
Description: (§2)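 TESEC E. coli strains in which the native enzyme is deleted and replaced by arabinose-inducible Mtb Asd, DapB, CysH or TrpD, each grown in its selective medium. Strains were screened against the Prestwick library at 0.1 mM and 1% DMSO in 384-well format at low and high arabinose induction. Growth is read as OD600 after 10 h in triplicate.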

E. coli TESEC Mtb DapB = conditions: compound 0.1 mM
Description: as §2

E. coli TESEC Mtb Alr [3] = conditions: compound 0.1 mM; remark: listed apart in the source
Description: (§3)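 TESEC Mtb Alr E. coli (ΔaraC ΔtolC ΔentC Δalr ΔdadX, arabinose-inducible Mtb Alr) or the Alr+ wild-type control strain, grown in defined M9-fructose medium without D-alanine in 96-well plates with Prestwick library compounds at 0.1 mM and 1% DMSO. Low Alr induction is 0.1 µM arabinose and high induction is 10 mM arabinose.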

[4] = test system: E. coli TESEC Alr+ wild-type control; conditions: compound 0.1 mM; raw OD600 reference: median of DMSO wells 0.49, cell-free background 0.052
Description: as §3

[5] = arabinose 1000 nM, raw OD600 reference: median of DMSO wells 0.294, cell-free background 0.041
[6] = arabinose 10000 nM, raw OD600 reference: median of DMSO wells 0.264, cell-free background 0.041
[7] = arabinose 100000 nM, raw OD600 reference: median of DMSO wells 0.201, cell-free background 0.041
[8] = arabinose 1000000 nM, raw OD600 reference: median of DMSO wells 0.193, cell-free background 0.041
[9] = arabinose 10000000 nM, raw OD600 reference: median of DMSO wells 0.146, cell-free background 0.041
[10] = arabinose induction (level): High, raw OD600 reference: median of DMSO wells 0.331, cell-free background 0.041
[11] = arabinose induction (level): Low, raw OD600 reference: median of DMSO wells 0.417, cell-free background 0.041
[12] = arabinose induction (level): High, raw OD600 reference: median of DMSO wells […], cell-free background 0.041
[13] = arabinose induction (level): Low, raw OD600 reference: median of DMSO wells 0.227, cell-free background 0.041
[14] = arabinose 100 nM, raw OD600 reference: median of DMSO wells 0.413, cell-free background 0.052
[15] = arabinose 10000000 nM, raw OD600 reference: median of DMSO wells […], cell-free background 0.052

| SMILES | growth [1] | growth (E. coli TESEC Mtb Alr [2]; [5]) | growth (E. coli TESEC Mtb Alr [2]; [6]) | growth (E. coli TESEC Mtb Alr [2]; [7]) | growth (E. coli TESEC Mtb Alr [2]; [8]) | growth (E. coli TESEC Mtb Alr [2]; [9]) | growth (E. coli TESEC Mtb Asd; [10]) | growth (E. coli TESEC Mtb Asd; [11]) | growth (E. coli TESEC Mtb DapB; [12]) | growth (E. coli TESEC Mtb DapB; [13]) | growth (E. coli TESEC Mtb Alr [3]; [14]) | growth (E. coli TESEC Mtb Alr [3]; [15]) | growth [4] |
| --- | --- | --- | --- | --- | --- | --- | --- | --- | --- | --- | --- | --- | --- |
| CC(C(=O)O)c1ccc(C(=O)c2ccccc2)s1 (stereo unspecified) [Tiaprofenic acid] | 0.22 ± 0.012 | 0.253 ± 0.021 | 0.246 ± 0.0058 | 0.201 ± 0.019 | 0.205 ± 0.0076 | 0.143 ± 0.006 | 0.386 ± 0.077 | 0.285 ± 0.099 | 0.182 ± 0.009 | 0.178 ± 0.015 | 0.382 ± 0.02 | 0.35 ± 0.019 | – |
| CCc1cc(Cl)c(OC)c(C(=O)NC[C@@H]2CCCN2CC)c1O [S(-)Eticlopride hydrochloride] | 0.191 ± 0.013 | 0.242 ± 0.024 | 0.271 ± 0.0095 | 0.17 ± 0.0077 | 0.122 ± 0.0019 | 0.163 ± 0.0043 | 0.189 ± 0.015 | 0.356 ± 0.07 | – | – | 0.399 ± 0.0083 | 0.272 ± 0.021 | 0.567 ± 0.012 |
| COc1cc(NS(=O)(=O)c2ccc(N)cc2)ncn1 [Sulfamonomethoxine] | 0.222 ± 0.0061 | 0.259 ± 0.022 | 0.173 ± 0.0027 | 0.2 ± 0.0044 | 0.1141 ± 0.00026 | 0.1384 ± 0.0013 | 0.345 ± 0.061 | 0.413 ± 0.018 | – | – | 0.422 ± 0.0097 | 0.331 ± 0.0088 | 0.596 ± 0.092 |
| N=C(N)c1ccc(OCCCCCOc2ccc(C(=N)N)cc2)cc1 [Pentamidine isethionate] | 0.0725 ± 0.0026 | 0.0837 ± 0.0024 | 0.0536 ± 0.0012 | 0.0903 ± 0.001 | 0.0538 ± 0.0022 | 0.095 ± 0.001 | 0.0804 ± 0.013 | 0.0745 ± 0.01 | 0.224 ± 0.008 | 0.0531 ± 0.0065 | 0.28 ± 0.16 | 0.0605 ± 0.0026 | – |
| CCCC(CCC)C(=O)O [Valproic acid] | 0.241 ± 0.0026 | 0.293 ± 0.0086 | 0.2722 ± 0.00032 | 0.22 ± 0.02 | 0.22 ± 0.0036 | 0.137 ± 0.0016 | 0.416 ± 0.018 | 0.404 ± 0.047 | – | – | 0.41 ± 0.01 | 0.358 ± 0.022 | 0.478 ± 0.035 |
| N/C(=N\C(=O)c1nc(Cl)c(N)nc1N)NCc1ccccc1 [Benzamil hydrochloride] | 0.14 ± 0.0042 | 0.196 ± 0.0093 | 0.256 ± 0.0065 | 0.15 ± 0.0096 | 0.111 ± 0.0026 | 0.161 ± 0.0069 | 0.163 ± 0.006 | 0.199 ± 0.0084 | – | – | 0.41 ± 0.0064 | 0.299 ± 0.0065 | 0.502 ± 0.034 |
| C[N+]1(C)CCC(=C(c2ccccc2)c2ccccc2)CC1 [Diphemanil methylsulfate] | 0.206 ± 0.0076 | 0.289 ± 0.01 | 0.255 ± 0.01 | 0.197 ± 0.013 | 0.16 ± 0.014 | 0.153 ± 0.0035 | 0.203 ± 0.027 | 0.352 ± 0.065 | – | – | 0.4115 ± 0.0028 | 0.36 ± 0.015 | 0.4312 ± 0.0036 |
| CC(=O)NCCCS(=O)(=O)O [Acamprosate calcium] | 0.233 ± 0.004 | 0.2868 ± 0.0017 | 0.242 ± 0.0043 | 0.202 ± 0.026 | 0.1706 ± 0.0011 | 0.142 ± 0.0039 | 0.259 ± 0.079 | 0.309 ± 0.033 | – | – | 0.409 ± 0.01 | 0.35 ± 0.025 | 0.472 ± 0.035 |
| N[C@H]1CONC1=O [(S)-(-)-Cycloserine] | 0.247 ± 0.0025 | 0.0382 ± 0.001 | 0.0389 ± 0.0016 | 0.217 ± 0.0065 | 0.188 ± 0.012 | 0.108 ± 0.0032 | 0.329 ± 0.034 | 0.354 ± 0.038 | – | – | 0.045 ± 0.00044 | 0.13 ± 0.0078 | 0.558 ± 0.063 |
| CCCCc1nc(Cl)c(CO)n1Cc1ccc(-c2ccccc2-c2nnn[nH]2)cc1 [Losartan] | 0.204 ± 0.0085 | 0.281 ± 0.015 | 0.258 ± 0.0039 | 0.209 ± 0.026 | 0.161 ± 0.0058 | 0.1297 ± 0.0011 | 0.23 ± 0.017 | 0.409 ± 0.0075 | – | – | 0.4187 ± 0.0032 | 0.279 ± 0.0092 | 0.495 ± 0.071 |
| N=c1nc(N2CCCCC2)cc(N)n1O [Minoxidil] | 0.244 ± 0.0093 | 0.28 ± 0.0067 | 0.247 ± 0.014 | 0.225 ± 0.0082 | 0.166 ± 0.0034 | 0.148 ± 0.0099 | 0.371 ± 0.048 | 0.384 ± 0.054 | – | – | 0.406 ± 0.0072 | 0.379 ± 0.034 | 0.45 ± 0.038 |
| CN1CCC(=C2c3ccccc3CC(=O)c3sccc32)CC1 [Ketotifen fumarate] | 0.196 ± 0.0062 | 0.254 ± 0.0091 | 0.246 ± 0.01 | 0.206 ± 0.032 | 0.131 ± 0.0024 | 0.143 ± 0.0042 | 0.198 ± 0.036 | 0.39 ± 0.042 | – | – | 0.405 ± 0.0086 | 0.303 ± 0.017 | 0.54 ± 0.048 |
| C[n+]1ccccc1/C=N/O [Pralidoxime chloride] | 0.253 ± 0.0089 | 0.318 ± 0.018 | 0.256 ± 0.013 | 0.202 ± 0.015 | 0.177 ± 0.0021 | 0.156 ± 0.007 | 0.476 ± 0.013 | 0.455 ± 0.046 | – | – | 0.407 ± 0.018 | 0.323 ± 0.015 | 0.605 ± 0.018 |
| CCOC(=O)O[C@]1(C(=O)COC(=O)CC)CC[C@H]2[C@@H]3CCC4=CC(=O)C=C[C@]4(C)[C@H]3[C@@H](O)C[C@@]21C [Prednicarbate] | 0.201 ± 0.0033 | 0.268 ± 0.0098 | 0.271 ± 0.0029 | 0.269 ± 0.025 | 0.199 ± 0.012 | 0.174 ± 0.013 | 0.438 ± 0.024 | 0.37 ± 0.053 | – | – | 0.401 ± 0.0095 | 0.28 ± 0.027 | 0.38 ± 0.015 |
